HttQ103 aggreg: reduces HttQ103-GFP aggregates in PC12 cells; PC12 HttQ103-GFP aggregates, Acumen cytometry, 40 h; Potency, µM (doses to about 46.1 µM), hits mostly inhibitors; 1.1% of 220,000 active; AID 1688; also: nearly all actives have a fitted effect of over 60% in size
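PC12 cells stably carrying ecdysone-inducible HTT exon 1 Q103–GFP were induced with tebufenozide (100 nM final) and treated with library compounds in titration. GFP aggregates in lysates were counted by laser scanning cytometry.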
HTT ATP protect: cytoprotection in Huntington HTT-Q103 PC12 cell model; PC12 HTT-Q103 induced, cytoprotection, ATP luminescence, 40 h; Potency, µM (titrated, usually from 56.4 µM), usual class: activators; 0.14% of 230,000 active; AID 1471; also: nearly all actives have a fitted effect of over 45% in size
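Quantitative HTS on tebufenozide-induced (100 nM) PC12 cells expressing HTTQ103 exon 1–GFP; compounds tested as a concentration series; survival measured via cellular ATP.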
CBFb-RUNX1 inh: inhibitors of human CBF-beta and RUNX1 interaction; Q01196+Q13951; 230,000 tested, under 10 active; AID 1477; Potency, µM (doses to about 59.8 µM), hits mostly inhibitors; AlphaScreen CBFb-His/RUNX1-biotin binding, biochemical
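Compounds were screened at multiple concentrations against a preformed CBF-beta(His)/RUNX1(biotin) complex (30 nM of each) for 15 min at room temperature, followed by 90 min with nickel and streptavidin beads and AlphaScreen reading.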
HPGD block: blocks human HPGD enzyme activity | P15428 | purified HPGD, NADH fluorescence kinetic, PGE2 substrate | Potency, µM, usual class: inhibitors | 4.3% of 150,000 active; active = well fitted inhibition curve with a large enough effect, not every such curve was filed as active; inconclusive = small, poorly fitted or top-dose-only effect, or another doubt; inactive = no such curve, though single readings can be large or run the other way
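20 nM HPGD preincubated 15 min at room temperature with compound in 50 mM Tris-HCl pH 8, 0.01% Tween 20. Started with 1 mM NAD+ and 30 uM prostaglandin E2; NADH fluorescence (360/450 nm) read 5 times over 30-s intervals, last minus first.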
ALDH1A1 inh: blocks purified human ALDH1A1 activity; AID 1030; Potency, µM (doses to about 75.3 µM), usual class: inhibitors; 7.3% of 220,000 active; P00352; Purified ALDH1A1, NADH fluorescence, propionaldehyde substrate; active = well fitted inhibition curve with a large enough effect, not every such curve was filed as active; inconclusive = small, poorly fitted or top-dose-only effect, or another doubt; inactive = no such curve, though single readings can be large or run the other way
Target sequence (P00352 whole entry, looked up): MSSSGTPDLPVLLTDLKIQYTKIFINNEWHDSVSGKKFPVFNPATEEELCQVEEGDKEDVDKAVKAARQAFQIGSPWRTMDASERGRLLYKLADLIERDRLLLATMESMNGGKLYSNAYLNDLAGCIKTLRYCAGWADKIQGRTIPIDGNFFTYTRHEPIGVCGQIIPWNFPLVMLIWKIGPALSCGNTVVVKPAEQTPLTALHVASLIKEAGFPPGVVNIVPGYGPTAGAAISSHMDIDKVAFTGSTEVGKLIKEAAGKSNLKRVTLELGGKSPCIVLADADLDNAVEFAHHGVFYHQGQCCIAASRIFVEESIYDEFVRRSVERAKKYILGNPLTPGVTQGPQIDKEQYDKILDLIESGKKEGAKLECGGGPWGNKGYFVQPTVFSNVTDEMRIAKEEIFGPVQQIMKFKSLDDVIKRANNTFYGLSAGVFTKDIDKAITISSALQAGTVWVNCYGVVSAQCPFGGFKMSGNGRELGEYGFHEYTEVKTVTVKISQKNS
PNC assembly inh: blocks assembly of the perinucleolar compartment; PC3M PTB-GFP, PNC prevalence imaging, 16 h; stronger effect = lower value; activity change (PNC), negative = inhibition, % at 10 µM; 3.1% of 140,000 active;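 active = readout at or below -70, meaning at least 70% loss of cells showing the perinucleolar compartment, a nuclear body marking cancer cells; inconclusive = readout between -30 and a set limit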
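Read-out is percentage of cells bearing a perinucleolar compartment, from automated 20x imaging of fixed, Hoechst-stained PC3M PTB-GFP cells. Cells were seeded 4 h, then exposed 16 h to compound (23 nl of library stock) in duplicate plates.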
A number is an active result; 0 = inactive; ? = inconclusive; - = no result given; [ ] = dose if it differs, or a comment. Sampled rows, rich in hits. Any-hit rate of the full collection: about 11%. Unless noted, calls follow the shape of the dose curve; as a rule, active = well fitted curve in the direction sought with a large enough effect; inconclusive = small, poorly fitted or top-dose-only effect, or another doubt; inactive = no such curve, though single readings can be large; an effect the other way counts as inactive or inconclusive.

SMILES	HttQ103 aggreg	HTT ATP protect	CBFb-RUNX1 inh	HPGD block	ALDH1A1 inh	PNC assembly inh
Nc1nc2c(c(=O)[nH]1)CN(c1ccc(S(N)(=O)=O)cc1)CN2	-	0[10 µM]	-	0	0[13.5 µM]	-
O=C1c2ccccc2C(Nc2ccc3c(c2)OCO3)N1Cc1ccc2c(c1)OCO2 (centres undefined)	0	0	0	?	?	0
CCCCNC(=O)c1onc(CSc2ccc(Cl)cc2)c1C(=O)O	0	0	0	0	0	0
CCOC(=O)c1ccc(N=c2sc(C(=O)OC)cc(=O)n2Cc2ccco2)cc1	0	0[10 µM]	0	0	1.4µM	?
CC(C)Sc1nc(-c2ccccc2)cc(=O)[nH]1	0	0	0	0	20µM	0
O=C(O)Cc1sc(Nc2ccc(Cl)cc2)nc1-c1cccs1	0	0[10 µM]	0	-	1µM	-
O=C(Cc1ncc(C(F)(F)F)cc1Cl)NCCc1ccccn1	0	0[10 µM]	0	-	0	-
COc1cc(OC)c(-c2c3cc(O)c(=O)cc-3oc3cc(O)c(O)cc23)cc1OC	4µM	0[10 µM]	-	16µM	10µM	0
CC(=O)OC1CCC2(C)C(CCC3(C)C2C(=O)C=C2C4CC(C)(C(=O)OCCN5CCCCC5)CCC4(C)CCC23C)C1(C)C (centres undefined)	-	0[1.9 µM]	0	0	0	-
O=C(c1cn(-c2ccccc2)nc1-c1cccs1)N1CCN(c2ccccc2)CC1	?	0	0	0	?	-83.1
COc1cc(C2CC(=O)N3CN(Cc4ccco4)CSC3=C2C#N)ccc1OCc1ccccc1 (centres undefined)	0	0	0	25µM	7.9µM	0
Cc1ccc(NC(=O)CNc2ccc(OC(C)C)cc2)cc1	0	0	?	0	7.1µM	0
CNC(=O)[C@H]1O[C@@H](n2cnc3c(NCc4ccc(N)cc4)ncnc32)[C@H](O)[C@H]1O	-	-	0	0	0	-
CCN(CC)S(=O)(=O)c1ccc(N2Cc3ccccc3C2=N)cc1	0	?	0	-	0	-
Cn1c(=O)c(-c2ccc(Cl)cc2)nc2cnc(Oc3cccc(Cl)c3)nc21	-	0	-	-	0	-
COCCCNS(=O)(=O)c1ccc2c(c1)OCCO2	0	0	0	0	0	0
COc1cc(NC(=O)CCNS(=O)(=O)c2ccc3c(c2)CCC(=O)N3)cc(OC)c1	?	-	0	0	0	0
COc1cccc(OC)c1-c1nn2c(-c3ccco3)nnc2s1	0	0	0	16µM	?	?
COc1ccc(-c2oc(NC(=O)CSc3ncn[nH]3)c(C#N)c2-c2ccc(OC)cc2)cc1	0	0	0	0	0	0
Oc1ccc2c(c1)OCC1(O)Cc3cc(O)c(O)cc3C21 (centres undefined)	-	0	0	?	28µM	-
Clc1ccc2c(c1)-c1nnc(Br)n1-c1ccccc1S2	0	0[10 µM]	0	17.8µM	0	-100.0
COCCNC(=O)CN(C(=O)Cn1nnc2ccccc21)c1ccc(C)c(F)c1	0	0[1.9 µM]	0	0	0	-119
CC1CC1C(=O)Nc1nc(-c2ccccc2)cs1 (centres undefined)	0	0[10 µM]	0	0	10µM	0
O=S(=O)(NC1CCCCC1Oc1ccccc1)c1ccc(Cl)cc1 (centres undefined)	0	0[10 µM]	0	0	?	?
COC(=O)c1ccc(N2C(=O)CC(SCCN)C2=O)cc1 (centres undefined)	0	0[10 µM]	0	0	13µM	0
SMILES	HttQ103 aggreg	HTT ATP protect	CBFb-RUNX1 inh	HPGD block	ALDH1A1 inh	PNC assembly inh
Cc1ccc(-n2c(C)cc(/C=N/NC(=O)c3ccncc3)c2C)cc1C	0	0	0	-	?	-
O=C(CCc1nc2ccccc2[nH]1)Nc1ccc2c(c1)OCO2	0	0	0	0	10µM	0
COc1ccc(CCNC(=O)C2CC(=O)N(C3CCCCCCC3)C2)cc1OC (centres undefined)	0	0	0	0	?	0
Cc1ccccc1C(=O)c1c[nH]c(C(=O)N=CN(C)C)c1	0[9.22 µM]	0	0	-	?	-
O=C(c1cnccn1)N1CCC2(CC1)CCN(c1ncccn1)CC2	-	0	-	0	0	-
O=C(CCCN1C(=O)CCC1=O)Nc1ccc2c(c1)OCCO2	0	0	0	0	?	0
Cc1ccc(-n2nc(C)c3c2OC(N)=C(C#N)C3c2ccoc2)cc1 (centres undefined)	0	0	?	0	0.891µM	0
CC(=O)c1sc(NC(=O)C2COc3ccccc3O2)nc1C (centres undefined)	0	0[10 µM]	0	0	0	?
Cc1cccc(C)c1Nc1nnc(SCc2cc([N+](=O)[O-])cc3c2OCOC3)s1	0[9.22 µM]	0	0	11µM	22µM	0
Cc1ccc(Cl)cc1N1CCN(C(=O)C2CCN(S(=O)(=O)c3cccnc3)CC2)CC1	11µM	0	0	0	0	0
C=CCn1c(SCC(=O)Nc2ccc3c(c2)OCCO3)nnc1-c1ccccn1	0	0[0.074 µM]	0	0	?	-81
COC(=O)c1ccc(C(NC(=O)OCc2ccccc2)/C(C)=C/[C@@H](C)C(=O)NCc2cccnc2)cc1 (some centres undefined)	-	0	0	0	0	-
CCOc1cc(C(=S)N2CCOCC2)ccc1OS(=O)(=O)c1ccc(NC(C)=O)cc1	?	0	0	0	0	0
CC(CCc1ccccc1)NC(=O)CSc1nc(N)cc(N)n1 (centres undefined)	0	0[10 µM]	0	0	0	0
CCN1CCN(CCCNC(=O)c2cn(CCOC)c(=O)c3c2c2ccccc2n3C)CC1	0	0[10 µM]	0	?	?	-101
CC(C)Sc1nc2c(c(=O)[nH]c(=O)n2C)n1Cc1ccc(Cl)cc1	0[9.22 µM]	0[10 µM]	0	?	35µM	0
COc1ccccc1C1(O)CCN(CC(=O)Nc2nc(-c3ccccc3)cs2)CC1	0[9.22 µM]	0[10 µM]	0	-	0	-
CC(=O)Nc1ccc(NS(=O)(=O)c2ccc(Cl)s2)cc1	0	0[10 µM]	0	-	0	-
O=C(NCCCCNC(=O)c1cccs1)c1cccs1	0	-	0	0	0	-114
c1cncc(N=c2scc(-c3cccc4ccccc34)n2CCCn2ccnc2)c1	0	0[10 µM]	?	0	?	-92.5
O=C(O)CCS(=O)(=O)c1cc(Br)cc2c1N(C(=O)C1CC1)CC2	0	0[10 µM]	0	-	0	-
C/C(NC(=O)c1ccccc1)=C1/C(=O)CC2C1C2(C)C (centres undefined)	0	0	0	?	?	0
Cc1ccc2c(c1)C1CN(C)CCC1N2C(=S)NC(=O)c1ccc(Br)cc1 (centres undefined)	0	0	0	-	14µM	-
CN(C)S(=O)(=O)c1ccc(NC(=S)NC(=O)c2ccc(Br)o2)cc1	0	0	0	-	13µM	-
COc1ccc(N=C2NN=C(c3ccc4c(c3)OCCO4)CS2)cc1	0[9.22 µM]	0	?	0	25.1µM	0
CCS(=O)(=O)CCSc1nc(C)cc(C)c1C#N	0	0[0.074 µM]	0	0	?	0
CCCCCCCCCCCCCCCCCC(=O)NC[C@@H](COP(=O)([O-])OCC[N+](C)(C)C)OCC	-	0[1.9 µM]	-	-	-	-
